Source: PubChem BioAssay AID1578 (Sanford-Burnham Center for Chemical Genomics, 2009)
“And” between values parts separate entries of the source, which are not always exact repeats. Identical values can stand only once. Out of some 290,000 compounds screened, about 3,000 (1%) were called active. Rule as the data show it: active = inhibition mostly above about 36% (no sharp cut-off); inactive = mostly below about 34%. For the sample, actives were picked, then their nearest neighbours and some compounds at random.

Experiment: inhibition of NOD1-driven NF-kB reporter – cell-based, luminescence, uHTS, primary screen (AID 1578);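 also: HEK-293T reporter cells stimulated with the NOD1 agonist gamma-tri-DAP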
Conditions: NOD1-driven NF-kB luciferase reporter cells, at 4 µM, stronger effect = higher value

Row | Compound | inhibition
1 | Brc1ccc2ncnc(NCc3ccccc3)c2c1 | 93.1% (active)
2 | O=C(c1ccco1)N(Cc1ccccc1)c1cccc([N+](=O)[O-])c1 | 24% (inactive)
3 | Cc1[nH]c2ccccc2c1C(=O)CSC(=S)N1CCOCC1 | 3.9% (inactive)
4 | CC(NC(=O)NC(=O)c1ccc(Cl)cc1Cl)C1CC1 (stereo not drawn) | -53% (inactive)
5 | Cc1ccc(-n2c([S-])c(C(=O)NC(C)c3ccccc3)[n+]3ccccc23)cc1 (stereo not drawn) | -40.2% (inactive)
6 | N/N=c1\sc2ccccc2n1-c1ccccc1 | 2.6% (inactive)
7 | O=C(Nc1cccc(Cl)c1)Nc1nnc(CSCCOc2ccc(Cl)cc2)s1 | 67.8% (active)
8 | N#C/C(=C(/O)CN1CCOCC1)c1nc(-c2ccccc2)cs1 | -15.4% (inactive)
9 | O=C(O)/C=C/C(=O)NC1CC1 | -13.1% (inactive)
10 | CCC(Sc1nc2cc(OC)c(OC)cc2c(=O)n1Cc1ccc(OC)cc1)C(=O)NCCOC (stereo not drawn) | -24.5% (inactive)
11 | CNC(=O)/C=C1\NC(C)(C)Cc2c1ccc1ccccc21 | 14.5% (inactive)
12 | O=C(Nc1ccc(Cl)c(Cl)c1)Nc1nnc(CSc2ccccc2)s1 | 74.5% (active)
13 | O=C(Nc1nc2cc3c(cc2s1)OCCO3)c1ccc([N+](=O)[O-])o1 | -22.1% (inactive)
14 | COc1ccc(Cn2cc3c(-c4ccc(F)cc4)nnc-3c3cc(OC)c(OC)cc32)cc1 | 10.1% (inactive)
15 | Cc1onc(-c2c(F)cccc2Cl)c1C(=O)NC(=S)NC1CCS(=O)(=O)C1 (stereo not drawn) | -19.3% (inactive)
16 | O=C(Nc1ccn(Cc2cccc3ccccc23)n1)c1cccnc1 | 7.1% (inactive)
17 | CCc1cc2c3c(c1)C1(C(=O)N3C(C)(C)C=C2C)C(C#N)=C(N)Oc2[nH]c(=O)[nH]c(=O)c21 (stereo not drawn) | 54.6% (active)
18 | CC1=CC(C)(C)Nc2ccc(OC(=O)c3cccnc3)cc21 | 34.3% (inactive)
19 | CCOC(=O)C(=Cc1c[nH]c2ccc(S(=O)(=O)N(C)C)cc12)C(=O)OCC | 43.9% (active)
20 | COc1cccc2c1OC1(C)CC2NC(=O)N1c1cccc(C(=O)N2CCN(c3ccccn3)CC2)c1 (stereo not drawn) | -17.8% (inactive)
21 | CN(Cc1ccon1)Cc1cn(C)nc1-c1ccc2c(c1)OCCO2 | -26.3% (inactive)
22 | CC(=O)C(=Cc1ccc(C(=O)O)cc1)C(C)=O | -17.7% (inactive)
23 | CCOc1ccc(N(CC)C(=O)Cc2c(C(=O)O)n(C)c3ccccc23)cc1 | -11.1% (inactive)
24 | O=C(CN1CCN(S(=O)(=O)c2ccc(Cl)cc2)CC1)c1ccc(O)c(O)c1 | -30.9% (inactive)

Row | Compound | inhibition
25 | Nc1nnc(SCc2nnc(-c3ccccc3)o2)s1 | -21% (inactive)
26 | O=C(CSc1nc(-c2ccncc2)nn1CC(=O)N1CCCCC1)NC1CCCC1 | -4% (inactive)
27 | Cc1oc2c(c1C(=O)O)C(=O)c1ccccc1C2=O | -30.8% (inactive)
28 | CC(=O)Nc1ccc(C(=O)N/C(=C/c2ccccc2)C(=O)Nc2cccc(C(=O)O)c2)cc1 | -27.4% (inactive)
29 | Cc1cc(C(=O)CSc2cccc[n+]2[O-])c(C)n1-c1ccc(OC(F)F)cc1 | 2.7% (inactive)
30 | CC(=O)c1ccccc1C(=O)NCc1cccnc1 | -9.2% (inactive)
31 | CNCc1cc(Cl)cc(OC)c1OC(C)C | 44.6% (active)
32 | Cc1nc2ccc(NS(=O)(=O)c3ccc(F)cc3)cc2s1 | 7.8% (inactive)
33 | CCOP(=O)(c1ccc(N(C)C)cc1)C(O)c1ccccc1 (stereo not drawn) | -12.2% (inactive)
34 | Cc1ccccc1CC(=O)N1CCCC(CCC(=O)N2CCN(c3ccccn3)CC2)C1 (stereo not drawn) | -12.6% (inactive)
35 | Cc1cccc(NC(=S)NCCC(c2ccccc2)c2ccccc2)c1 | 7.2% (inactive)
36 | C/C(=N\Nc1ccc(S(=O)(=O)Nc2ccccc2)cc1[N+](=O)[O-])c1ccncc1 | 34.7% (inactive)
37 | COc1ccc(C(=O)NCc2nnc(SCC(=O)NCCc3ccccc3)o2)cc1 | -16.6% (inactive)
38 | COc1ccc(NC(=O)CCCn2cnc3ccccc3c2=O)cc1 | 9% (inactive)
39 | O=S1(=O)C=C(SCc2cccc(Cl)c2)Nc2ccccc21 | 21.1% (inactive)
40 | Cc1onc(-c2c(F)cccc2Cl)c1C(=O)NC1=NCCS1 | -2% (inactive)
41 | Cc1nc(SCn2nnc3ccccc3c2=O)nc(C)c1C | -13.8% (inactive)
42 | CC(=O)Nc1ccc(S(=O)(=O)N2CCCC2C(=O)Nc2ccc3c(c2)OCCO3)cc1 (stereo not drawn) | -17.3% (inactive)
43 | O=C(CN1CCCCC1)Nc1cccc(Oc2ccccc2)c1 | -5.2% (inactive)
44 | CN(CCO)c1cnccn1 | -22.7% (inactive)
45 | CCC(C)(C(=O)NC1CCCCC1)N(C(=O)CC1NC(=O)NC1=O)c1c(C)n(C)n(-c2ccccc2)c1=O (stereo not drawn) | -11.2% (inactive)
46 | CN1/C(=C\C(=O)C[n+]2cccc(Br)c2)C(C)(C)c2ccccc21 | 30.4% (inactive)
47 | O=[N+]([O-])c1cccc(-c2nc(-c3ccccc3)c(-c3cccs3)[nH]2)c1 | -1.1% (inactive)
48 | CC(C)C1Cc2c(sc3[nH]c(=S)n(Cc4ccccc4)c(=O)c23)CO1 (stereo not drawn) | 92.4% (active)

Row | Compound | inhibition
49 | Cc1ccc2c(Cl)c(C(=O)Nc3cccnc3)sc2c1 | 87.9% (active)
50 | CCC(=O)Nc1nc2ccccc2n1Cc1ccc(Cl)cc1 | 101% (active)
51 | COc1ccccc1NC(=S)NC(=O)C1CC1 | -18.7% (inactive)
52 | CC1CCN(S(=O)(=O)c2nnc(NC(=O)c3cccc([N+](=O)[O-])c3)s2)CC1 | 30.9% (inactive)
53 | CCOC(=O)N1CCC(N(CCN(C)C)C(=S)Nc2cc(C)cc(C)c2)CC1 | -15.3% (inactive)
54 | Cc1cccc(NC(=O)c2ccc(C(=O)Nc3cccc(C)c3)nc2)c1 | 62.8% (active)
55 | CCN(CC(=O)Nc1ccc2c(c1)OCCO2)S(=O)(=O)c1ccccc1 | -42.6% (inactive)
56 | CCOc1ccc(NC(=O)COC(=O)Cc2ccc(S(=O)(=O)N3CCOCC3)s2)cc1 | 5.1% (inactive)
57 | N#C/C(=C(/O)c1ccco1)c1nc2ccccc2s1 | -3.1% (inactive) and -9.8% (inactive)
58 | CCCOc1ccc(N2C(=O)CC(N(CCc3ccc(OC)c(OC)c3)C(=S)Nc3ccccc3)C2=O)cc1 (stereo not drawn) | -8.1% (inactive)
59 | CS(=O)(=O)c1ccc(S(=O)CC(=O)Oc2ccc(Cl)cc2)c([N+](=O)[O-])c1 (stereo not drawn) | 47.4% (active)
60 | Brc1ccc(CSc2ncn[nH]2)cc1 | 19% (inactive)
61 | CCNC(=O)NC(=O)C(C)OC(=O)c1oc2ccc(OC)cc2c1C (stereo not drawn) | 25.1% (inactive)
62 | COc1cccc(OCC(=O)Nc2ccncc2)c1 | -11.4% (inactive)
63 | O=C(C1CCC(=O)N(C2CCCC2)C1)N1CCN(c2ccccc2Cl)CC1 (stereo not drawn) | -2.7% (inactive)
64 | O=C(CN1C(=O)COc2ccccc21)NCCN1CCOCC1 | -38% (inactive)
65 | O=[N+]([O-])c1ccc(N2CCN(C(=S)NCc3ccc(Cl)cc3)CC2)cc1 | 89% (active)
66 | COc1ccc(C(=O)NCCN2CCOCC2)c(OC)c1OC | 4.8% (inactive)
67 | COc1ccc([N+](=O)[O-])cc1NC(=S)Nc1ccccc1 | 4.9% (inactive)
68 | O=C(Nc1ccc(F)cc1F)c1ccc2ncsc2c1 | -38% (inactive)
69 | Cc1cc(C(=O)O/N=C(\N)c2ccc(C(C)(C)C)cc2)no1 | -2.5% (inactive)
70 | CC1=Nc2cc(C(=O)NCCCOC(C)C)ccc2Sc2ccccc21 | 3.6% (inactive)
71 | CN(CCN1CCOCC1)Cc1nc(-c2cccs2)no1 | -22.4% (inactive)
72 | C#CCSc1ncc(S(=O)(=O)c2ccccc2)c(=O)[nH]1 | 7.6% (inactive)

Row | Compound | inhibition
73 | COc1ccc(-c2nnc3sc(C4CCCCC4)nn23)cc1OC | 9.5% (inactive)
74 | O=S(=O)(NCC1CCCO1)c1ccc(-c2ccc(Cl)cc2)cc1 (stereo not drawn) | 9.5% (inactive)
75 | CCN(CC(=O)NCc1ccc(Cl)cc1)C(=O)/C=C/c1ccc(Cl)c([N+](=O)[O-])c1 | -18.8% (inactive)
76 | CC[n+]1c(/C=C/c2c[nH]c3ccccc23)ccc2cc(C)ccc21 | 79.9% (active)
77 | CCOc1cc2c3c(c1)C(C)CC(C)(C)N3C(=O)C2=O (stereo not drawn) | -0.3% (inactive)
78 | CCOC(=O)Cn1c(=O)oc2cc(S(=O)(=O)N(C)c3ccc(OC)cc3)ccc21 | 3.5% (inactive)
79 | CCN(CC(=O)NC1CCS(=O)(=O)C1)S(=O)(=O)c1ccc(C)cc1C (stereo not drawn) | -12% (inactive)
80 | CCn1cc(/C=N/NC(=O)c2cc3c(ccc4ccccc43)o2)c2ccccc21 | 32% (inactive)
81 | NNc1nc(-c2ccccc2)cc(-c2ccccc2O)n1 | 3.5% (inactive)
82 | CC1CN(C(=O)c2cc3ccccc3oc2=O)CC(C)O1 (stereo not drawn) | 0.9% (inactive)
83 | Cc1ccc(C2C3C(=O)N(c4ccc(C)cc4)C(=O)C3N3CCCN23)cc1 (stereo not drawn) | -7.6% (inactive)
84 | COC(=O)C1=C(C)NC(C)=C(C(=O)OC)C1c1ccco1 | -5.8% (inactive)
85 | CCC(C(=O)c1ccc2ncccc2c1)c1ccccc1 (stereo not drawn) | -3.6% (inactive)
86 | Cn1c(=O)c2c(nc(Oc3ccccc3)n2C)n(C)c1=O | 9.4% (inactive) and -13.9% (inactive)
87 | CCC(C)C(NC(=O)CCC(=O)OCC(=O)[C@@]1(O)CCC2[C@@H]3CCC4=CC(=O)C=C[C@]4(C)C3[C@@H](O)C[C@@]21C)C(=O)O (stereo partly drawn) | -4.9% (inactive)
88 | O=C(O)CN1C(=O)/C(=C/c2ccc(SCc3ccccc3)o2)SC1=S | -39.2% (inactive)
89 | CCCC1C(C#N)=C(N)Oc2n[nH]c(C(C)(C)C)c21 (stereo not drawn) | -47.4% (inactive)
90 | Cc1nc(SCC(=O)N2CCCCC2)c2c(C)c(C)sc2n1 | -15.5% (inactive)
91 | COc1ccc(N2C(=O)c3ccccc3NC2c2cccnc2)cc1 (stereo not drawn) | -14.4% (inactive)
92 | COCCn1c(=S)[nH]c2cc(C(=O)N3CCN(c4cccc(Cl)c4)CC3)ccc2c1=O | 13.3% (inactive)
93 | CCOc1cccc(-c2nnc3sc(-c4ccc(C)cc4)nn23)c1 | -0.8% (inactive)
